The whole screen tested about 310,000 compounds, of which about 14,000 (4.5%) showed an effect of 50% or more. Effects have a minus sign here. This is one part of a sample in which strong results are shown more often than they occur.
Target: human ether-à-go-go-related gene (hERG) potassium channel (human, UniProt Q12809)
Experiment: primary screen, population patch clamp on CHO cells stably expressing hERG; higher = less effect of the substance
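Note: peak tail current of the secondary pulse compared with the same well before compound.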

Sequence of human ether-à-go-go-related gene (hERG) potassium channel (Q12809 whole entry, looked up): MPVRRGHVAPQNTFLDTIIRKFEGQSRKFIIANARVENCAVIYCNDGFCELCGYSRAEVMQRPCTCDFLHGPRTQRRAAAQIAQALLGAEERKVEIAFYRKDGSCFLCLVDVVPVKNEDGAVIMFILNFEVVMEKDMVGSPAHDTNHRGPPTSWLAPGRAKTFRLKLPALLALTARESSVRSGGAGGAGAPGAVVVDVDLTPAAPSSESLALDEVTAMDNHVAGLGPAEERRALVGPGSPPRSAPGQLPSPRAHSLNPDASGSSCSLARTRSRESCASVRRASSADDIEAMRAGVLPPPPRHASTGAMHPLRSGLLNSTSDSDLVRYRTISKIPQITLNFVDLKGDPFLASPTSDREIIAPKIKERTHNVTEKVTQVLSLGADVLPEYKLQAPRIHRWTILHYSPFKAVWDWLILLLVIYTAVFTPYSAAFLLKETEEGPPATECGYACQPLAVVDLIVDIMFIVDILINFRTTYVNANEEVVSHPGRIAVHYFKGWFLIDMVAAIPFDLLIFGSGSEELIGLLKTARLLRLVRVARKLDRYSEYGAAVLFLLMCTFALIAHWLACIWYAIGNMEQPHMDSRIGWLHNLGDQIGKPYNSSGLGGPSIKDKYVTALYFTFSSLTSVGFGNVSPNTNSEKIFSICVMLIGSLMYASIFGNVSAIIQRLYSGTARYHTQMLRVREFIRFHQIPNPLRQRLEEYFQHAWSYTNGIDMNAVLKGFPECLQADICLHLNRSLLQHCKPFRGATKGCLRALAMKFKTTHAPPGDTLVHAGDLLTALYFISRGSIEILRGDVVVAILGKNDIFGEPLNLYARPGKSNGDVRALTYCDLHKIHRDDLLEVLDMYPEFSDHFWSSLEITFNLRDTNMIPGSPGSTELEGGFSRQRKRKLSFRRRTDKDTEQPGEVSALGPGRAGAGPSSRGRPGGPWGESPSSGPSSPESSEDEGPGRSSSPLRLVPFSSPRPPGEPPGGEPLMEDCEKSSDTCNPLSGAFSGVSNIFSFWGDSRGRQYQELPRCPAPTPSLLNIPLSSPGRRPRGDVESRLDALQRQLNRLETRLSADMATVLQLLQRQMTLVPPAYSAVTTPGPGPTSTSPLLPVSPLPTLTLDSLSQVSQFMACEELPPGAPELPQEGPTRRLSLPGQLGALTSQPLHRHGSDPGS

Structure (SMILES)	hERG current change (%, negative = inhibition) at 10uM
Cc1ccc(NC(=O)C2(c3ccccc3)CCOCC2)c([N+](=O)[O-])c1	-22.5%
CC1(C(=O)N2CCN(c3ccccc3)CC2)CC1(Cl)Cl (stereo not drawn)	6.47%
CCCCN1C(=O)c2ccc(C(=O)Nc3cccc(C)c3C)cc2C1=O	17.2%
COc1ccc(C(=O)c2cnc3ccccc3c2-c2ccccc2)cc1	-9.47%
CC(=O)C[C@H]1c2cc(C(F)(F)F)ccc2S(=O)(=O)N1C1CCCC1	-12.1%
CN1CCN(C(=O)/C(=C/c2cn(S(=O)(=O)N(C)C)c3ccccc23)NC(=O)c2ccccc2)CC1	0.665%
Cn1c(=O)c([N+](=O)[O-])c(NCC(O)c2ccccc2)c2ccccc21 (stereo not drawn)	-2.03%
Cc1nnc(SCC(=O)NCc2ccco2)n1-c1ccccc1	26.1%
CC(C)Oc1cccc(-c2cc(C(=O)NN3CCOCC3)c3ccccc3n2)c1	-60.8%
COCCNC(=O)C1CC(c2ccc([N+](=O)[O-])cc2)=NO1 (stereo not drawn)	-0.798%
O=S(=O)(CCN1CCOCC1)c1ccccc1	8.81%
O=C(CN(C(=O)c1csnn1)c1ccc(Cl)cc1)NCCc1ccccc1	-5.16%
COc1ccc(C2c3ccc(O)cc3Oc3ncn(CC(C)C)c(=N)c32)cc1 (stereo not drawn)	-69.8%
Cc1cccc(C(CC(=O)N2CCCCC2)c2ccccc2)c1O (stereo not drawn)	-34.2%
O=C(O)C(=O)O.OC(CNCCc1ccc(C(F)(F)F)cc1)COC(c1ccccc1)c1ccccc1 (stereo not drawn)	-34.7%
CC(=O)N1CCN(Cc2nc3cc(NC(=O)COc4ccccc4)ccc3n2C)CC1.Cl	0.239%
COc1ccc(Br)cc1C(=O)Nc1cc(C)cc(C)c1	5.21%
CCCN1CCN(CCCNC(=O)c2ccc3c(Cl)c4c(nc3c2)CCCC4)CC1	-61.1%
COc1ccc(Nc2nc(N)nc(CN(C)C3CCCCC3)n2)cc1	-57.5%
CN(CCc1ccccn1)Cc1ccc(Cl)cc1	-53.7%
O=C(Cc1ccc([N+](=O)[O-])cc1)N1CCCc2ccccc21	-41.1%

Structure (SMILES)	hERG current change (%, negative = inhibition) at 10uM
COC(=O)c1ccccc1NC(=O)c1ccc(COc2cccc3ccccc23)o1	0.342%
CCC(=O)Oc1ccc(-c2cnc3ccccc3n2)cc1	13.5%
O=C(O)C(=O)O.c1ccc(COc2ccc(OCCCNC3CCCC3)cc2)cc1	-57.1%
COC(=O)COc1cccc2c(=O)n(CC(=O)NCc3ccc(F)cc3)ccc12	1.82%
CC(=O)N1CCN(Cc2nc3cc(NC(=O)c4ccc(F)cc4)ccc3n2C)CC1	-8.9%
O=C(O)CCCn1cc(NC(=O)COc2ccc(F)cc2)cn1	16.5%
Cn1nnnc1SCC(=O)N1CCN(c2ccc(Cl)cc2)CC1	-51.2%
Cc1ccc(C(=O)NCCOc2ccc(Cl)cc2)cc1	1.42%
CCOC(=O)c1ccc(NC(=O)CCc2nc(-c3ccc(C)cc3)no2)cc1	5.14%
CCn1cc(CN2CCN(Cc3ccccc3)C(CCO)C2)c2ccccc21 (stereo not drawn)	-32%
Cc1ccc(-n2nc3c(=O)n(CCCC(=O)N4CCC(C)CC4)nc(C)c3c2C)cc1	-30.1%
CC(C)(C#CCN1CCCCC1)OCCOC(c1ccccc1)c1ccccc1.Cl	-21.3%
CCSC(C)CC1C/C(=N/O)c2c(CC)noc2C1 (stereo not drawn)	-24.2%
CCCCn1c(=N)n(CC(O)c2ccccc2)c2ccccc21.Cl (stereo not drawn)	-64.9%
COCCN1CCN(C(=O)c2ccc3c(c2)S(=O)(=O)c2ccccc2C3=O)CC1	-1.17%
Fc1ccc(-c2cc(-c3nnc4n3CCCCC4)c3ccccc3n2)cc1	-63.5%
COc1cc(/C=C/C(=O)OCC(=O)NCc2ccco2)ccc1O	3.65%
COc1cc(C)c(CN2CCN(CC(=O)Nc3ccccc3C(=O)NC3CC3)CC2)cc1OC	-80.1%
Cn1c(CN2CCOCC2)nc2cc(NC(=O)c3ccc(F)cc3)ccc21	-12.5%
C/C(=N/NS(=O)(=O)c1ccc(C)cc1)c1ccc2c(c1)OCO2	13%
CC1(C)c2ccccc2N(CC(N)=O)C12C=Cc1ccccc1O2 (stereo not drawn)	-26%

Structure (SMILES)	hERG current change (%, negative = inhibition) at 10uM
COc1ccc(S(=O)(=O)N2CCN(Cc3ccccc3)CC2)cc1	-19.5%
OC(Cn1c2ccccc2c2ccccc21)C[n+]1cccc2ccccc21.[O-][Cl+3]([O-])([O-])[O-] (stereo not drawn)	-33.5%
CCOC(=O)Nc1ccc2nc3n(c(=O)c2c1)CCCCC3	7.45%
COC(=O)CN(c1ccccc1)S(=O)(=O)c1ccccc1	4.04%
O=C(CSc1nn(-c2ccc(F)cc2)c(=S)s1)NC(=O)NCc1ccco1	2.66%
CCSC1=C(C#N)C(c2ccc3c(c2)OCO3)C2=C(CCCC2=O)N1 (stereo not drawn)	-23.4%
C/C(=N\NC(=O)c1cc2ccccc2cc1O)c1cc2ccccc2o1	6.05%
COCc1cc(C)nc(SCC(=O)c2ccc(O)c(O)c2)c1C#N	6.86%
O=C(NCc1ccco1)C1CCN(C(=O)c2cc3sccc3n2Cc2ccc(F)cc2)CC1	-68.5%
CCOC(=O)/C=C1\SCC(=O)N1CC(=O)Nc1ccccc1OC(F)F	18.8%
CC(=O)c1ccc(N2CCN(C(=S)NCCCN(C)C)CC2)cc1	2.47%
Cc1ccc(NC(=O)CNC2CCCCC2)cc1Cl	6.64%
Cc1c(C)n(C)c2ccc(C(=O)NCCCN3CCCC3)cc12	-23.8%
O=C(NCCCN1CCOCC1)c1cccc(S(=O)(=O)N2CCOCC2)c1	8.97%
Cc1ccc(CSc2nnc3ccc(-c4ccncc4)nn23)cc1	-42.4%
COc1cc(CN(C)CC2CCCN(CCc3ccccc3F)C2)cc(Cl)c1OC (stereo not drawn)	-69.8%
COc1ccc(-c2cc(C(=O)N/N=C(\C)c3cccnc3)c3ccccc3n2)c(OC)c1	1.6%
O=C(COC(=O)Cc1cccc(C(F)(F)F)c1)NCC1CCCO1 (stereo not drawn)	1.46%
OC(CNCC1CCCCC1)COc1ccccc1 (stereo not drawn)	-0.428%
CC(C)c1cccc(C(C)C)c1NC(=O)COC(=O)[C@H](C)NC(N)=O	16.8%
C=CCNC(=O)c1cn(CC)c2cc(N3CCN(C(=O)c4ccco4)CC3)c(F)cc2c1=O	-63.6%

Structure (SMILES)	hERG current change (%, negative = inhibition) at 10uM
Cc1noc(C)c1C(=O)NCc1ccco1	0.0994%
O=C(NCCc1csc(-c2cccnc2)n1)c1ccc(Br)o1	-10.9%
COCCN(Cc1cc2ccc(C)c(C)c2nc1Cl)C(=O)N1CCOCC1	-11%
CCOc1ccccc1NC(=O)Nc1ccsc1C(=O)OC	-62%
CCOC(=O)Cc1csc(NC(=O)C(C)c2ccc([N+](=O)[O-])cc2)n1 (stereo not drawn)	-55.9%
COc1ccccc1N1CCN(c2nc(C)nc3c2oc2ccccc23)CC1.Cl	-1.5%
COc1cc(C(=O)Nc2ncccc2C)ccc1OCC(=O)N1CCOCC1	-4.78%
C=CCOc1cccc(C2NC(=O)c3ccccc3O2)c1 (stereo not drawn)	21.4%
O=C(O)CNC1=NCCCCC1	0.366%
O=C(/C=C/c1ccccc1)NCC1(c2ccccc2)CCOCC1	-9.11%
CCC(CC)C(=O)NCCc1ccc(OC)cc1	17.8%
CCCOc1ccc(N2CC(C(=O)Nc3ccccc3F)CC2=O)cc1 (stereo not drawn)	-3.15%
NNC(=O)Cn1nc(Cc2ccccc2)n(N)c1=O	8.22%
O=C(C[n+]1ccc2ccccc2c1)c1ccccc1.[Br-]	-22.5%
CCOC(=O)C1(Cc2cccc(F)c2)CCN(Cc2ccc(COC)o2)CC1	-23.5%
Cc1cc(=O)n(C)c(=O)n1CCCCCN1CCCC1.O=C(O)C(=O)O	5.16%
Cc1cc(NC(=O)c2cc3n(n2)C(C(F)(F)F)CC(c2ccco2)N3)no1 (stereo not drawn)	4.63%
Cn1c(CN2CCCC2)nc2cc(NS(=O)(=O)c3ccccc3)ccc21	1.49%
Nc1c(N(Cc2ccco2)C(=O)COc2ccccc2F)c(=O)[nH]c(=O)n1Cc1ccccc1	0.883%
O=C(COc1ccc(C(=O)NCc2cccnc2)cc1)Nc1cccc(C(F)(F)F)c1	-60.6%
COc1ccc(C(=O)Oc2cc(C)[nH]c(=O)c2[N+](=O)[O-])c(OC)c1	11.9%
